The text below walks through data of PubChem BioAssay.

Activity calls are given as the source filed them. The rule behind the calls is not given here.

The target in the assay is Pantothenate synthetase (Mycobacterium tuberculosis (strain ATCC 25618 / H37Rv)) (UniProt P9WIL5). As to the kind of experiment: Recombinant Mtb pantothenate synthetase (PanC) inhibitors, coupled enzyme, confirmatory (AID 375).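 Note: 0% = full reaction with vehicle and 100% = no enzyme background.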 The settings on record: coupled enzyme assay; at 10 µM, stronger effect = higher value.
Chain of Pantothenate synthetase (Mycobacterium tuberculosis (strain ATCC 25618 / H37Rv)) (P9WIL5 whole entry, looked up): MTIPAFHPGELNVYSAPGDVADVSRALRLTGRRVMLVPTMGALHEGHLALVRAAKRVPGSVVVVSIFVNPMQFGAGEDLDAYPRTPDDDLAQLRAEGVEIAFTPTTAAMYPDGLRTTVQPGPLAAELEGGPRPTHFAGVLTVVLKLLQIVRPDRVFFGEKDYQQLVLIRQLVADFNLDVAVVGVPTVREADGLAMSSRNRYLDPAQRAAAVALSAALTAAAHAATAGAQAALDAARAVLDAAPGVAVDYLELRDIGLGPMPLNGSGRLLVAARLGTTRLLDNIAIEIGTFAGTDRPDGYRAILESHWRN
Consider `CC(C)C[C@H](NC(=O)Nc1cccc(C(F)(F)F)c1)C(=O)O`, for which the inhibition is 0% (inactive).
With `CC(=O)OCCNc1cc(N2CCN(C)CC2)c2noc3c2c1C(=O)c1ccccc1-3` the figure was 0% (inactive); with `Cc1[nH]n(C(N)=S)c(=O)c1C(c1ccccc1)C(C#N)C#N` (stereo unspecified), 0% (inactive).
With `COc1nc(-c2ccc(Cl)cc2)ccc1-c1noc(-c2ccncc2)n1` the figure was 4% (inactive); with `CN(CCNS(=O)(=O)c1ccc2c(c1)oc(=O)n2C)Cc1ccccc1`, 0% (inactive); with `CC1CCN(C(=O)CSc2nc3c(cnn3-c3ccccc3)c(=O)[nH]2)CC1`, 0% (inactive).
With `COc1ccc2[nH]c(C)c(CCN3C(=O)OC(C)(C)C3(C)O)c2c1` (stereo unspecified) the figure was 0% (inactive).
As to `CCC(C)(C(=O)NC1CCCC1)N(Cc1cccs1)C(C)=O` (stereo unspecified), the inhibition was 2% (inactive).
With `COc1ccc(C2c3c(oc4ccccc4c3=O)C(=O)N2Cc2ccncc2)cc1OC` (stereo unspecified) the figure was 6% (inactive); with `Cc1ccc(CC2SC(=O)NC2=O)cc1Cl` (stereo unspecified), 0% (inactive).
With `O=C(CN1CCN(c2nc(-c3ccccc3)cs2)CC1)Nc1ccc2c(c1)OCO2` the figure was 4% (inactive); with `CC(C)(C)C1=C[C@@H](CO)C[C@@H](CO)C1`, 0% (inactive).
With `CC1(C)S[C@@H]2[C@H](NC(=O)Cc3ccccc3)C(=O)N2[C@H]1C(=O)O` the figure was 6% (inactive); with `CCOc1ccc(OCc2cccc(C(=O)N3CCOCC3)c2)cc1`, 2% (inactive); with `O=C(NCCCCNC(=O)c1cccnc1)c1cccnc1`, 0% (inactive).
On to `Cc1cn([C@H]2C[C@H](N=[N+]=[N-])[C@@H](CO)O2)c(=O)[nH]c1=O`, for which the inhibition is 0% (inactive).
